# In PubChem BioAssay (NCI):
# This is part of a sample that, as a whole, favours compounds with a hit. Of some 79,000 tested, about 15% had one in any assay. Values without a mark were called inactive. Calls of active or inactive are those of the source. No stated cut-off is given here; in the data, active means growth inhibition above about 70%; inactive means the rest.
# Experiment: NCI Yeast Anticancer Drug Screen. Data for the rad18 strain (AID 177)
# Details: S. cerevisiae rad18 mutant growth inhibition, active compounds read high
# Experimental: Growth inhibition of yeast strains with defined genetic alterations is measured as a screen for potential anti-cancer activity. Selected strains with alterations in DNA damage repair or cell cycle control were exposed to compounds and growth inhibition was measured relative to vehicle treated controls. The strain used in this assay is rad18
Structure (SMILES),growth inhibition (at 1.2 µM) [%],growth inhibition (at 3.7 µM) [%],growth inhibition (at 11.0 µM),growth inhibition (at 33.0 µM),growth inhibition (at 100.0 µM)
Nc1ccc(N=Nc2ccc(-c3ccc(O)cc3)cc2)c2ccc(S(=O)(=O)O)cc12,-4,11,48%,69%,72% (active)
CCOc1ccc(N)c(S)c1,1,0,9%,85% (active),95% (active)
CC1=COC2=C(C)C(=O)C(=O)c3c(C)ccc1c32,-3,18,30%,79% (active),93% (active)
CCS(=O)(=O)Nc1ccc(Nc2c3ccccc3nc3ccccc23)c(OC)c1,-21,-12,-18%,23%,74% (active)
CC(C)C(=O)CC(Sc1ccc(N)cc1)c1ccccc1 (stereo not given),-8,-2,12%,30%,52%
CCCCCCCN(CCCCCCC)CC(=O)c1ccc2cc(Cl)c3ccccc3c2c1,-9,19,98% (active),97% (active),93% (active)
Cc1cccc(/C=N/NC(=S)NC2CCCCC2)n1,-5,-4,3%,20%,19%
BrC1C2CCC3OC3C12 (stereo not given),1,7,95% (active),98% (active),99% (active)
